Screening data (PubChem)
CtBP-E1A inh = CtBP/E1A binding inhibition; activity change, % (concentration not given with the values); AlphaScreen GST-E1A/His-CtBP binding, 1536-well; stronger effect = lower value; actives 0.49% (n = 340,000)
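In 5 uL wells, 23 nL compound meets equimolar GST-E1A and His-CtBP (5X stock 125 nM each) for 2 h, 37 °C. Beads (5X, 50 ug/mL) then 1 h, 37 °C, dark.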
pAkt inh = blocks phosphorylation of Akt. Neuro2A IGF-stimulated pAkt S473 HTRF, 20 min; stronger effect = lower value. actives 0.32% (n = 360,000). AID 651550. activity change, % for hits at 50 µM; in the data active means activity change below about -80%; inconclusive means mostly about -51% to -80%
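Single-point screen (50 µM final compound) in Neuro2A cells stimulated 20 min with 6 nM IGF at 37 deg C. After lysis, Ser473-phosphorylated Akt read by HTRF (ex 330 nm, em 615/665 nm) as the 665/615 ratio.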
Six1-Eya2 inh = blocks human Six1 binding to Eya2; Q15475+O00167; AlphaScreen GST-Six1/His-Eya2 binding, biochemical; stronger effect = lower value; activity change, % (concentration not given with the values); actives 0.56% (n = 360,000); AID 651725
Target sequence (O00167 whole entry, looked up): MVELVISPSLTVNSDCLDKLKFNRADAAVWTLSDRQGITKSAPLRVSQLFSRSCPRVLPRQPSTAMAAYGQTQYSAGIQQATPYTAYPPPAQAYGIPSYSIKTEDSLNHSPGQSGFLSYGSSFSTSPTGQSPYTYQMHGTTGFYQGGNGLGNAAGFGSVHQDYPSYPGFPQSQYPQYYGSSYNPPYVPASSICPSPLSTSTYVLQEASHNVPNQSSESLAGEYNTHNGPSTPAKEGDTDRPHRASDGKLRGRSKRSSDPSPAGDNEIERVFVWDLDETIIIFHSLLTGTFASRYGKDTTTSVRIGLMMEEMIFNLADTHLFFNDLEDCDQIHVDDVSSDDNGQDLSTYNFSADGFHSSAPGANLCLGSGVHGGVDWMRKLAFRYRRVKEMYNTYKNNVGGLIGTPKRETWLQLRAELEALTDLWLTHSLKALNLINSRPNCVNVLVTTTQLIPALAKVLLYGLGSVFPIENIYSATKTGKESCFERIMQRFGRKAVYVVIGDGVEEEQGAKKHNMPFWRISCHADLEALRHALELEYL
Target sequence (Q15475 whole entry, looked up): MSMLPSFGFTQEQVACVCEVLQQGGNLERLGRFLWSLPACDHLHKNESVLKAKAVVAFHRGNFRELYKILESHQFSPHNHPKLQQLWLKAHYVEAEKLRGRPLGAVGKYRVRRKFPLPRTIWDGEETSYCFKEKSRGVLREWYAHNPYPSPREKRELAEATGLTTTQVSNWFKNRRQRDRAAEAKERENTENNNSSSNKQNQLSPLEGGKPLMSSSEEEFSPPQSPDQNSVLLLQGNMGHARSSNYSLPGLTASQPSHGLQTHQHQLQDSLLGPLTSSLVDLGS
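Six1/Eya2 binding was read as AlphaScreen signal after compounds were pinned into GST-Six1 plus His-tagged Eya2 (5X stock 250/500 nM) in pH 8.0 Tris/NaCl/TCEP buffer, beads added, then incubated 1 h, 37 C, dark.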
CCT chaperon mod = modulators of cytosolic chaperonin (CCT/TRiC) activity; AID 651819; actives 0.3% (n = 360,000); purified chaperonin ATPase assay, HTRF ADP detection, 30 min; activity change, % (concentration not given with the values), hits read low; in the data active means activity change below about -30%
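TRiC (40 or 20 nM final, by batch activity) in 30 mM Tris pH 7.4, 100 mM KCl, 5 mM MgCl2, 1 mM DTT was treated with compound at 76 uM single dose, then 10 uM ATP, 30 min at 37 °C. ADP was read by HTRF Transcreener.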
* marks the source's active call; other numbers are inactive results; i = inactive; ? = inconclusive; / = no result given; ! = not confirmed by another sample. This is a sample that favours compounds with a hit; in the whole collection about 1.3% have one here. Unless noted, no stated cut-off is given here; in the data, active means activity change below about -65%; inconclusive means mostly about -30% to -63%; inactive means weaker than that. On the % scale 0 is the no-effect control and ±100 the full control effect.

SMILES	CtBP-E1A inh	pAkt inh	Six1-Eya2 inh	CCT chaperon mod
O=C(O)c1cc(O)c2c(c1)C(=O)c1cccc(O)c1C2=O	-84*	i	-73*	2
NC(c1csc(Nc2cnccn2)n1)c1ccccc1Cl (stereo not given)	-76*	i	-67*	-1
CNc1nc(-c2ccccn2)nnc1-c1ccccc1	-95*	i	-93*	-2
COc1ccc(NC(=O)CN2CCN(c3c(C)cc(C)cc3C)CC2)cc1	-10	i	-2	-2
O=C(COc1ccccc1C(=O)N/N=C\c1ccc(O)c(O)c1)N/N=C/c1ccc(O)c(O)c1	-77*	i	-79*	3
O=C(CNC(=O)c1ccco1)N/N=C/c1cc(Br)ccc1O	-86*	i	-97*	0
O=C(N/N=C\c1c(O)ccc2ccccc12)c1ccc(Cn2cccn2)o1	-73*	i	-86*	1
COc1ccc(NC2=Nc3ccccc3N3C2=Nc2c(c(C)nn2-c2ccc(C)cc2)C3c2cccnc2)cc1 (stereo not given)	-5	i	2	-45*
Cc1ccc(NC(=O)CCC(=O)NNC(=O)C(C)(C)C)c(C)c1	/	i	3	-92*
O=C(O)CCCC(=O)Nc1ccc(Cl)cc1	6	i	-2	-65*
CC(C)c1ccc(/C=C2\SC(=O)N(CC(=O)NCCCn3ccnc3)C2=O)cc1	/	i	-8	1
CCn1c(SCC(N)=O)nc2sc3c(c2c1=O)CCCC3	0	i	1	0
CC1(C(=O)NS(=O)(=O)c2cccc(F)c2)CCN1C(=O)Cc1ccccc1 (stereo not given)	4	i	2	0
Cc1ccnc2c1ccc1ccccc12	2	i	1	-4
O=C(O)c1cc(N2N=C(C(F)(F)F)/C(=C/C=C/c3ccco3)C2=O)ccc1Cl	-11	i	-78*	-3
Cc1ccc(-c2cc(C(=O)Nc3ccc4c(c3)OCCO4)c3ccccc3n2)cc1	-6	/	-19	-33*
COc1cc(OC)cc(C(=O)N2CCC(C(=O)NCCc3ccccc3)CC2)c1	-3	i	4	0
CCc1ccccc1N(CC(=O)N1CCc2ccccc2C1)S(C)(=O)=O	/	i	2	-31*
O=C(N/N=C(\Cc1ncc[nH]1)c1ccccc1)c1ccncc1	-90*	i	-82*	-4
COc1ccc(CC(=O)Nc2nc(C(C)(C)C)cs2)cc1	9	i	3	-67*
Cc1ccc(N=Nc2cc(C)ccc2O)c(C)c1	?	i	?	-3
CCn1c(=S)[nH]c2ccccc21	8	i	1	-4
CC(C)c1ccc(N2C(=O)[C@@H]3Cc4ccccc4CN3C2=O)cc1	-9	-108%*	-17	1
CC(=O)NC(c1ccccc1)c1cc([N+](=O)[O-])c2cccnc2c1O (stereo not given)	-91*	i	-94*	3
CCCNC(=O)Nc1ccc(C)cc1C	/	i	-2	-45*
SMILES	CtBP-E1A inh	pAkt inh	Six1-Eya2 inh	CCT chaperon mod
C[C@@H]1NC(=O)N(CCCn2ccnc2)C1=O	/	i	-12	-1
C#Cc1ccc([C@@H]2C=C(C(=O)Nc3ccccc3)O[C@H](OCC)[C@H]2CCCO)cc1	1	i	0	0
c1ccc(-c2nnc(CN3CCCc4ccccc43)o2)cc1	5	i	-2	-1
c1ccc2c(c1)ccn2CCCN1CCCCC1	0	i	6	-4
Cn1c(=O)c2c(ncn2CC(O)CNc2cccc(Cl)c2)n(C)c1=O (stereo not given)	163	i	119	-7
COc1ccccc1Cc1c(-c2cccc(Cl)c2)nc2ccc(Cl)cn12	1	i	3	1
COc1ccc(CCNC(=O)C2CCN(S(=O)(=O)c3cccc4cccnc34)CC2)cc1OC	40	i	9	-46*
CN(C)S(=O)(=O)c1cccc2c1C(=O)c1ccccc1C2=O	0	i	-30	-1
O=C(N/N=C/c1cc(Br)c(O)c(Br)c1O)c1ccc2c(c1)OCCO2	-97*	i	-85*	0
CCN(CC)C(=O)C1=C(C)N(CCCN2CCCC2=O)C(=O)C(CC(=O)NCc2cccs2)C1 (stereo not given)	4	i	-2	1
Cc1cc(C)c2c(c1)-c1c(ssc1=S)C(C)(C)N2C(=O)CSc1nncn1C	-67*	i	-67*	-1
CC(=O)Nc1ccc(NC2=Nc3ccccc3N3C2=Nc2c(c(C)nn2-c2ccccc2)C3c2ccccc2)cc1 (stereo not given)	3	i	6	-1
c1ccc(-c2nn[nH]n2)nc1	-72*	i	-87*	1
O=C(O)COc1ccccc1/C=N/NC(=O)c1cc(-c2ccc(Cl)cc2)nc2ccccc12	-81*	i	-80*	-3
C=CC[C@H](CC(=O)OC(C)(C)C)C(=O)OC[C@H]1CCCN1C(=O)[C@H](CC=C)CC(=O)NCCO	8	i	1	-4
CCCN(CC(=O)Nc1ccccc1C)C(=O)c1nn(CC)c(=O)c2ccccc12	-1	i	6	1
COc1ccc(/C=N/NC(=O)c2ccc3nc[nH]c3c2)c(OC)c1	/	i	3	-1
C/C=C/c1ccc(OCCCCN2CCN(CC)CC2)c(OC)c1	/	i	-10	-58*
CCc1nc2ccc(C(=O)NCCc3ccccn3)cn2c1N(C)Cc1ccc(N(C)C)cc1	-24	i	-11	0
Cn1c(SCC(=O)NC2CCCCC2)nnc1C(F)(F)F	2	i	6	1
COc1cccc(OCc2cc(C(=O)N3CCN(C)C(c4ccccc4)C3)no2)c1 (stereo not given)	/	/	-5	-1
CN(C)c1ccc(C(=O)C(O)c2ccccc2)cc1 (stereo not given)	5	i	2	2
COc1ccccc1-c1noc2c1C(=O)N(Cc1cn(-c3ccccc3)nn1)CC2	-20	i	-29	1
COc1ccc(N2CCN(Cc3cc(=O)oc4cc5c(cc34)CCCC5)CC2)cc1	-1	i	-11	-4
O=C(C[n+]1ccccc1)N/N=C/c1cc(Br)cc(Br)c1O	6	i	-89*	-3
COc1cc(/C=N/Nc2ncnc3sc4c(c23)CCC4)ccc1O	-83*	i	-68*	1
O=C(COC(=O)c1ccccc1NC(=O)c1ccco1)Nc1ccc2c(c1)OCO2	-11	-102%*	-11	-8
CC1=C(C(=O)Nc2ccccc2)C(c2ccncc2)n2nnnc2N1 (stereo not given)	-3	i	-2	-2
